Source: PubChem BioAssay (NCATS)
Inconclusive results are not listed. The source made the active and inactive calls. Unless noted, calls come from the whole dose curve; as a rule, active = well fitted curve in either direction with a large enough effect (not every such curve was filed as active); inconclusive = small, poorly fitted or top-dose-only effect, or another doubt; inactive = flat fitted curve, though single readings scatter.

How the values were obtained:
[1] = AP1 Signaling Pathway (AID 357); note: % is set by controls: 0 for no effect and ±100 for the full control effect
Procedure, shortened: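 AP-1-bla ME-180 cells with beta-lactamase reporter under AP-1 response element, stimulated with EC50 EGF; compounds titrated, 5 hours at 37 degrees Celsius. CCF4 read at 460/530 nm ratio; positive and negative modulators judged by AC50.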

[2] = NFAT Signaling Pathway (AID 444); conditions: Jurkat NFAT-bla M1, carbachol, beta-lactamase ratio, 5 h; at 17.2 µM (top of the series) unless noted;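 note: carbachol stimulus at about its EC50 of 1 µM final; % is set by controls: 0 for no effect and ±100 for the full control effect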
Procedure, shortened: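 Jurkat cells with NFAT-driven β-lactamase reporter and co-expressed M1 receptor, stimulated with carbachol (final 1 uM, ~EC50), compound titration, 5 h at 37 °C. CCF4 loaded 1 h at RT; 460/530 nm ratio gave %activity and AC50.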

[3] = Stat Signaling Pathway (AID 446);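 note: ME-180 cervical cancer cells given 40 pM IL-6 alongside compound; SIE-controlled beta-lactamase reporter measured as 460/530 nm FRET emission ratio; % is set by controls: 0 for no effect and ±100 for the full control effect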
Procedure, shortened: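 Normalization used AC90 stimulation (300 pM IL-6) and AC90 inhibition (125 nM pan-JAK inhibitor at 40 pM IL-6). The underlying signal is SIE-driven beta-lactamase in ME-180 cells after 5 h IL-6 exposure with compound.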

[4] = target: Glucocorticoid receptor (Homo sapiens) (UniProt P04150); assay: GR-GFP Redistribution (AID 450;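 active = compounds whose dose series gives a full or clear partial fitted curve of increased nuclear translocation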; note: potency is the fitted concentration of half-maximal effect); conditions: U2OS GR-GFP nuclear translocation, laser cytometry, 2 h
Chain of Glucocorticoid receptor (Homo sapiens) (P04150 whole entry, looked up, the tested form may be a part): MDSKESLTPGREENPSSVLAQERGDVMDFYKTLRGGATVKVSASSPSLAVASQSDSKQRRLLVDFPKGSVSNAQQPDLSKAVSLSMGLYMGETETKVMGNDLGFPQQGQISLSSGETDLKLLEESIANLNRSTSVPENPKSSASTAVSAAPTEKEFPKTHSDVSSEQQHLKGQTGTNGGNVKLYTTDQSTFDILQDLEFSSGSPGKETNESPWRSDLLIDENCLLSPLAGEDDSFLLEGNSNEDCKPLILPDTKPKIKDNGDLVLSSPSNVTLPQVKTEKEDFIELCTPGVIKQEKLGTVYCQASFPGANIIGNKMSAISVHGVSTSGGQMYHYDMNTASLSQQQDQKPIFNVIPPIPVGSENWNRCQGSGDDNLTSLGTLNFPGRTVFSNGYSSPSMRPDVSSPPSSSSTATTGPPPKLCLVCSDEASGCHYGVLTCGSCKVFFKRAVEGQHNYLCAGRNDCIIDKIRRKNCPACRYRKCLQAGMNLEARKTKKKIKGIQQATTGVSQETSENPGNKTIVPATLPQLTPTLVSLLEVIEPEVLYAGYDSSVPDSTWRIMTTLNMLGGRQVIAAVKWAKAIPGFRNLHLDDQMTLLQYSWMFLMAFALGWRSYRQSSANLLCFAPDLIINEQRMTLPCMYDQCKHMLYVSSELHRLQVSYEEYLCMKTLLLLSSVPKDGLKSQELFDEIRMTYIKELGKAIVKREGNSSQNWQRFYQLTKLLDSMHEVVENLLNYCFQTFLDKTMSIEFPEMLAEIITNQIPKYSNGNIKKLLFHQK

[5] = Cell Viability - BJ (AID 421; calls by dose curve;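 note: potency is the fitted concentration of half-maximal effect; cells exposed to compound for 40 hours at 37 °C before readout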); conditions: BJ fibroblast viability, qHTS
Procedure, shortened: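 Normal human BJ foreskin fibroblasts, 1500/well in complete medium, treated 40 hr at 37 °C. Cellular ATP by CellTiter-Glo luminescence; normalized to DMSO and 100 uM tamoxifen, AC50 from Hill fit.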

[6] = Cell Viability - Jurkat (AID 426;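 active = dose-dependent loss of cell ATP signal giving a full or clear fitted curve, ranked by lower potency value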; note: potency is the fitted concentration of half-maximal effect); conditions: qHTS
Procedure, shortened: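 Cytotoxicity was scored as loss of cellular ATP, measured by luciferase-based luminescence, in Jurkat clone E6-1 cells after 40 h compound treatment; tamoxifen and doxorubicin served as positive controls.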

[7] = Cell Viability - Hek293 (AID 427;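 active = compounds whose dose-response curve shows a full or clear partial loss of cell viability, called from curve shape rather than a numeric limit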;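 note: potency is the fitted concentration of half-maximal effect; cells exposed to compound for 40 hours at 37 °C before reading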); conditions: qHTS
Procedure, shortened: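 HEK293 cells in complete medium were exposed to compound for 40 hr at 37 °C, then cellular ATP was read by CellTiter-Glo luminescence. Data were normalized to DMSO (basal) and 100 uM tamoxifen (100% inhibition), and AC50 came from Hill fits.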

[8] = Cell Viability - HepG2 (AID 433; calls by dose curve;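 note: potency is the fitted concentration of half-maximal effect; potency for ATP loss meaning cytotoxicity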); conditions: qHTS
Procedure, shortened: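 HepG2 cells, 1500 per well, treated 40 hr at 37 °C in complete medium; viability from intracellular ATP by CellTiter-Glo luminescence. Normalized to DMSO and 100 uM tamoxifen; AC50 from Hill fit of qHTS concentration-response.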

[9] = Cell Viability - MRC5 (AID 434; calls by dose curve;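 note: potency is the fitted concentration of half-maximal effect; potency reflects cytotoxicity seen as loss of intracellular ATP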); conditions: MRC5 lung fibroblast viability, qHTS
Procedure, shortened: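 ATP luminescence read-out (CellTiter-Glo, 20 min RT) after 40 hr, 37 °C compound exposure of 1500 MRC5 cells/well. Data normalized to DMSO (basal) and 100 uM tamoxifen (100% inhibition); AC50 from standard Hill equation.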

[10] = Cell Viability - SK-N-SH (AID 435; calls by dose curve;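 note: potency is the fitted concentration of half-maximal effect; compound exposure lasted 40 h at 37 °C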); conditions: SK-N-SH neuroblastoma cell viability qHTS
Procedure, shortened: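 SK-N-SH neuroblastoma cells (1500/well) treated 40 h at 37 °C in complete medium; viability read as cellular ATP by CellTiter-Glo luminescence. Normalized to DMSO and 100 uM tamoxifen; AC50 from Hill fits of qHTS concentration-response.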

[11] = Cell Viability - N2a (AID 540; active = well fitted curve in the direction sought with a large enough effect; an effect the other way counts as inactive or inconclusive; note: nearly all actives have a fitted effect of over 45% in size; note: potency is the fitted concentration of half-maximal effect;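 for activity change, negative = cytotoxicity: plate controls were DMSO alone for no effect and tamoxifen control for full effect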)
Procedure, shortened: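 In this qHTS cytotoxicity screen, ATP-dependent luciferase luminescence reports viable N2a cells after a 40 hr compound exposure in complete culture medium. Potencies are AC50 values from standard Hill equation fits.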

[12] = Cell Viability - NIH 3T3 (AID 541; active = well fitted curve in the direction sought with a large enough effect; an effect the other way counts as inactive or inconclusive; note: nearly all actives have a fitted effect of over 25% in size; note: potency is the fitted concentration of half-maximal effect;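 for activity change, negative = cytotoxicity: plate controls were DMSO alone for no effect and tamoxifen positive control for full effect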); conditions: NIH 3T3 cell viability, qHTS; activity change, negative = cytotoxicity: at 92.2 µM (top of the series)
Procedure, shortened: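 In this cytotoxicity screen, acute toxicity is scored as an ATP drop measured by CellTiter-Glo in NIH 3T3 fibroblasts following a 40 hr, 37 °C incubation with compound.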

[13] = Cell Viability - HUV-EC-C (AID 542; active = well fitted curve in the direction sought with a large enough effect; an effect the other way counts as inactive or inconclusive; note: % is set by controls: 0 for no effect and ±100 for the full control effect; nearly all actives have a fitted effect of over 35% in size)
Procedure, shortened: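 Concentration-dependent ATP loss in HUV-EC-C cells is the measure. Exposure lasts 40 hr at 37 °C; luminescence follows CellTiter-Glo addition, and Hill fits give AC50.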

[14] = Cell Viability - H-4-II-E (AID 543; active = well fitted curve in the direction sought with a large enough effect; an effect the other way counts as inactive or inconclusive; note: nearly all actives have a fitted effect of over 35% in size; note: potency is the fitted concentration of half-maximal effect)
Procedure, shortened: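 AC50 from Hill-modelled qHTS concentration-response curves. H-4-II-E rat hepatoma cells in complete medium, 40 hr exposure at 37 °C, viability by CellTiter-Glo ATP luminescence.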

[15] = Cell Viability - SH-SY5Y (AID 544; active = well fitted curve in the direction sought with a large enough effect; an effect the other way counts as inactive or inconclusive;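 note: 0% = DMSO alone and -100% = 100 µM tamoxifen; nearly all actives have a fitted effect of over 55% in size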); conditions: SH-SY5Y neuroblastoma cell viability; viability change, negative = cytotoxic: at 92.2 µM (top of the series)
Procedure, shortened: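 Quantitative HTS in SH-SY5Y neuroblastoma cells, 40 hr treatment at 37 °C, ATP content by luciferase luminescence; AC50 from Hill fits.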

[16] = Cell Viability - Renal Proximal Tubule (AID 545; active = well fitted curve in the direction sought with a large enough effect; an effect the other way counts as inactive or inconclusive;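 note: 0% = DMSO only and -100% = 100 µM tamoxifen; nearly all actives have a fitted effect of over 40% in size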)
Procedure, shortened: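 Rat renal proximal tubule primary cells, 1000/well, exposed to compounds for 40 hr at 37 °C in complete medium; cellular ATP read by CellTiter-Glo luminescence. AC50 from concentration-response fitted with standard Hill equation.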

[17] = target: Glucocorticoid receptor (Homo sapiens) (UniProt P04150); assay: GR-EFC Redistribution (AID 451; calls by dose curve; note: potency is the fitted concentration of half-maximal effect); conditions: CHO-K1 GR-EFC translocation, beta-gal luminescence, 2 h
Procedure, shortened: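 CHO-K1 cells expressing nuclear EA and GR-ED fragments of b-gal; compounds titrated up to 46 uM final, 2 h at 37 C. GR nuclear translocation read as complemented b-gal luminescence after 1 h RT detection.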

[18] = target: Mitogen-activated protein kinase 10 (Mus musculus) (UniProt Q61831); assay: JNK3 AlphaScreen Assay (AID 530);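 note: kinase came from lysate of stimulated human HepG2 cells; signal reports phosphorylation of biotinylated GST-cJun 1-79 at Ser73 with 10 µM ATP; % is set by controls: 0 for no effect and ±100 for the full control effect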
Procedure, shortened: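 HepG2 lysate (IL-1b/TNFa pre-activated) + biotin-GST-cJun 1-79 + anti-pSer73 cJun; cpd titration, 15 min RT; ATP 10 uM start; Tris pH 7.6, MgCl2, DTT, vanadate; beads in EDTA buffer; AlphaScreen.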

[19] = target: Cytochrome P450 1A2 (Homo sapiens) (UniProt P05177); assay: p450-cyp1a2 (AID 410; calls by dose curve; note: potency is the fitted concentration of half-maximal effect;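 for activity change, negative = inhibition: -100% = full effect of reference inhibitor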)
Chain of Cytochrome P450 1A2 (Homo sapiens) (P05177 whole entry, looked up): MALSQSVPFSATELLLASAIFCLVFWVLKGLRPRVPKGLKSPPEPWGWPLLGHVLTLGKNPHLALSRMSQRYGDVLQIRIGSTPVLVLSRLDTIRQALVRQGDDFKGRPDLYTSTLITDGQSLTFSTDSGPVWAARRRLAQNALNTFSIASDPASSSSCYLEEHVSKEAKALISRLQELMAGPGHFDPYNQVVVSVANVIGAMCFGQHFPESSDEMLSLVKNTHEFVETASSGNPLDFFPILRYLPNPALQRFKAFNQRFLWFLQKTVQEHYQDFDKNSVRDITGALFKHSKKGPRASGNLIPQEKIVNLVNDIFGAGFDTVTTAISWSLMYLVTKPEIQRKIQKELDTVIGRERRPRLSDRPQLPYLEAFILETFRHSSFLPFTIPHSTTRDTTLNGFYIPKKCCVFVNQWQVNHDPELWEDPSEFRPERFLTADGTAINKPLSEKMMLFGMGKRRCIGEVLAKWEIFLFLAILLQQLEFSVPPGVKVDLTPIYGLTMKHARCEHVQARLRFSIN
Procedure, shortened: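 Read-out is luminescence from luciferin produced by CYP1A2 demethylation of Luciferin-ME (100uM, at Km). Detection reagent stopped the 60 min NADPH-dependent reaction; signals were normalized to 57 uM furafylline.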

CN(C)CCOC(=O)C(c1ccccc1)C1(O)CCCC1 (stereo not drawn)
active: activity change, negative = inhibition [2] -76.1%
inactive: outcome [1] | outcome [3] | Potency [4] > 20.6 µM

C/C=C/c1ccc(O)c(OC)c1
inactive: Potency [5] > 92 µM | Potency [6] > 92 µM | Potency [7] > 92 µM | Potency [8] > 92 µM | Potency [9] > 92 µM | Potency [10] > 92 µM | Potency [11] | activity change, negative = cytotoxicity [12] -17% | outcome [13] | Potency [14] | viability change, negative = cytotoxic [15] 1.26% | outcome [16]

O=c1[nH]c(=O)n([C@H]2C[C@H](O)[C@@H](CO)O2)cc1F
inactive: outcome [1] | outcome [3] | Potency [4] > 20.6 µM

CN1CCC(OC(c2ccccc2)c2ccccc2)CC1
inactive: outcome [1] | outcome [3] | Potency [17] > 20.6 µM

COc1ccc(C(=O)c2ccccc2O)c(O)c1
inactive: outcome [1] | activity change, negative = inhibition [2] -15.7% | outcome [3] | Potency [4] > 20.6 µM | Potency [17] > 20.6 µM | Potency [18]

CC(=O)OC[C@H]1O[C@@H](n2ncc(=O)[nH]c2=O)[C@H](OC(C)=O)[C@@H]1OC(C)=O
inactive: outcome [1] | activity change, negative = inhibition [2] -22.9% | outcome [3] | Potency [4] > 20.6 µM

COc1cc([C@H]2Oc3cc([C@H]4Oc5cc(O)cc(O)c5C(=O)[C@@H]4O)ccc3O[C@@H]2CO)ccc1O
active: Potency [12] 31.6 µM | Potency [14] 31.6 µM | viability change, negative = cytotoxic [15] -84.4%
inactive: Potency [5] > 92 µM | Potency [7] > 92 µM | Potency [8] > 92 µM | Potency [9] > 92 µM | Potency [10] > 92 µM | Potency [11] | outcome [13]

CCOc1ccccc1C(N)=O
inactive: Potency [5] > 92 µM | Potency [6] > 92 µM | Potency [7] > 92 µM | Potency [8] > 92 µM | Potency [9] > 92 µM | Potency [10] > 92 µM | Potency [11] | activity change, negative = cytotoxicity [12] 2.98% | outcome [13] | Potency [14] | viability change, negative = cytotoxic [15] -2.76% | outcome [16]

CN1CCc2cccc3c2[C@H]1Cc1ccc(O)c(O)c1-3
inactive: Potency [4] > 46 µM | Potency [17] > 46 µM

CCCCN1C[C@H](O)[C@@H](O)[C@H](O)[C@H]1CO
inactive: outcome [1] | activity change, negative = inhibition [2] 14.7% | outcome [3] | Potency [4] > 20.6 µM

CCOC(=O)Nc1ccc2c(c1)N(C(=O)CCN1CCOCC1)c1ccccc1S2
inactive: Potency [19] | outcome [3] | Potency [17] > 20.6 µM

CCCCc1cc2ccccc2c(OCCN(C)C)n1
active: Potency [19] 0.0794 µM
inactive: outcome [3] | Potency [4] > 20.6 µM | Potency [17] > 20.6 µM

CCN(CC)CCNC(=O)COc1ccc(OC)cc1
inactive: outcome [1] | activity change, negative = inhibition [2] -21.8% | outcome [3] | Potency [4] > 20.6 µM | Potency [17] > 20.6 µM

CN=C(N)NCCC[C@H](N)C(=O)O
inactive: outcome [1] | activity change, negative = inhibition [2] -7.03% [at 38 µM] | Potency [18]

Oc1ccc(Cl)cc1Cc1cc(Cl)ccc1O
active: Potency [7] 37.4 µM | Potency [8] 40.6 µM | Potency [11] 31.6 µM | activity change, negative = cytotoxicity [12] -84.9% | viability change, negative = cytotoxic [15] -85.8%

CC(=O)OCC(=O)[C@H]1CC[C@H]2[C@@H]3CCC4=CC(=O)CC[C@]4(C)[C@H]3CC[C@]12C
inactive: outcome [1] | outcome [3]

CC(=O)O[C@]1(C(C)=O)CC[C@H]2[C@@H]3C=C(C)C4=CC(=O)CC[C@]4(C)[C@H]3CC[C@@]21C
active: Potency [4] 0.00185 µM
inactive: outcome [1] | activity change, negative = inhibition [2] -25.3% | outcome [3]

NC(=O)c1ccccc1O
inactive: Potency [5] > 92 µM | Potency [6] > 92 µM | Potency [7] > 92 µM | Potency [8] > 92 µM | Potency [9] > 92 µM | Potency [10] > 92 µM | Potency [11] | activity change, negative = cytotoxicity [12] 6.43% | outcome [13] | Potency [14] | viability change, negative = cytotoxic [15] 4.84% | outcome [16]
